Compound activity from PubChem.
PL biosyn Enam = blocks phospholipid synthesis in CHO cells, Enamine compounds. calls only at 10 µM. hit rate 0.4% among 20,000. ZR-82 CHO cells, pyrene fatty acid UV survival, CellTiter Blue; peroxisome-deficient CHO-K1 mutant line; plus DGAT-1, DGAT-2 and ACAT inhibitors;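 active = cell survival signal 2 SD away from solvent-only control wells, confirmed on one or two retests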;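 note: 3 h compound exposure then viability read about one day after UV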
Starred values were filed as active, the others as inactive. Only a selection was taken, and hits are over-represented in it overall.

Results for CN(C)c1ccc(N=Nc2nn[nH]n2)cc1 ?
PL biosyn Enam: inactive

What do the screens show for `CC(C)NC(=S)NN=C1CCC(C(C)(C)C)CC1` (stereo not given)?
PL biosyn Enam: inactive

Results for CCN(CC(=O)NC1CCS(=O)(=O)C1)Cn1nc2c(Cl)cc(Cl)cn2c1=S (stereo not given) ?
PL biosyn Enam: inactive

How did C/C(=N\NC(=S)NC1CCCCC1)c1cccs1 do in these assays?
PL biosyn Enam: active

What do the screens show for `CC1CCc2sc(-c3nnc(SCc4cscn4)o3)cc2C1` (stereo not given)?
PL biosyn Enam: inactive

Results for CCOC(=O)c1c(N)sc(C(N)=O)c1C ?
PL biosyn Enam: inactive

How did Oc1ccc(/C=N/n2c(-c3ccc(Cl)cc3Cl)n[nH]c2=S)cc1 do in these assays?
PL biosyn Enam: inactive

What do the screens show for `CCOC(=O)c1c(C)[nH]c(C(=O)O)c1C`?
PL biosyn Enam: inactive

What do the screens show for `COc1ccc(OC)c(-c2c(C)n([O-])c3c([n+]2=O)CCC3)c1`?
PL biosyn Enam: inactive

Results for CC1CC(N2C(=O)NC3(CCc4ccccc43)C2=O)C(=O)O1 (stereo not given) ?
PL biosyn Enam: inactive

Results for COc1ccc(S(=O)(=O)NCCCN(C)C)cc1OC ?
PL biosyn Enam: inactive

How did FC(F)n1c(-c2ccccc2)c(-c2ccccc2)n(C(F)F)c1=S do in these assays?
PL biosyn Enam: active

What do the screens show for `CCN=c1scc(-c2ccc(F)cc2)n1/N=C/c1cc(C)ccc1C`?
PL biosyn Enam: inactive

How did Clc1ccc(NN=C2c3ccccc3-c3ccccc32)cc1Cl do in these assays?
PL biosyn Enam: inactive

Results for Cc1sc2c(c1C)CN(C1CCC(C)CC1)CN2C(=O)c1ccco1 (stereo not given) ?
PL biosyn Enam: inactive

How did Fc1ccc2c(c1)/C(=N\Nc1nc3ccccc3s1)CCS2 do in these assays?
PL biosyn Enam: active

How did CN1c2ccccc2C(C)(C)C12C=Cc1cc([N+](=O)[O-])ccc1O2 (stereo not given) do in these assays?
PL biosyn Enam: inactive

Results for O=[N+]([O-])c1cccc(-n2nncc2C23CC4CC(CC(C4)C2)C3)c1 ?
PL biosyn Enam: inactive

How did c1ccc2c(c1)CC/C(=N\Nc1nc3ccccc3s1)C2 do in these assays?
PL biosyn Enam: inactive

Results for Cc1cc(C)c2[nH]c(O)c(N=Nc3ccccn3)c2c1 ?
PL biosyn Enam: active
